Assay [1] has as its target Voltage-gated inwardly rectifying potassium channel KCNH2 (Homo sapiens) (UniProt Q12809). Put plainly: qHTS Assay for Small Molecule Inhibitors of the Human hERG Channel Activity (AID 588834).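 Further: lower thallium flux fluorescence means stronger hERG block; nearly all actives have a fitted effect of over 50% in size.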 Further: potency means the concentration at half of the fitted maximal effect. The settings on record: U2OS BacMam hERG, FluxOR thallium flux fluorescence; series mostly up to 46.1 µM. Summed up:
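Homogeneous FluxOR thallium flux assay using hERG-expressing U2OS cells (BacMam). Compound treatment about 10 minutes preceded stimulation; reduced fluorescence taken as channel block.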
(In general: Quantitative high-throughput screening tests each substance at several concentrations.)

Assay [2] concerns the target Luciferin 4-monooxygenase (Photinus pyralis) (UniProt P08659). Put plainly: Biochemical firefly luciferase enzyme assay for NPC (AID 624030).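 Further: purified P. pyralis luciferase at 10 nM with luciferin and ATP substrate; nearly all actives have a fitted effect of over 70% in size.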 As to conditions: purified P. pyralis luciferase, luminescence, 5 min; series mostly up to 58.6 µM. Summed up:
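Purified P. pyralis luciferase at 10 nM in 50 mM Tris Acetate (final), luminescence read within 5 minutes of enzyme addition to compounds. Activity normalised to PTC124 versus DMSO; concentration-response curves classed by r2, magnitude and activity.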

Assay [3] can be described thus: S16 Schwann cell viability assay (CellTiter-Glo assay) (AID 624031).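 Further: cellular ATP luminescence as a viability measure; nearly all actives have a fitted effect of over 70% in size.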 As to conditions: S16 rat Schwann cells viability, 24 h; series mostly up to 57.5 µM. In a few lines: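 Native S16 rat Schwann cells, 500-750 cells/well in DMEM with 10% FBS, dosed with compound after overnight culture and incubated 24h at 37 degree Celsius/5% CO2. Viability by CellTiter-Glo luminescence; % activity normalized to no-cell wells and DMSO-treated cells.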
In general terms: In ATP-based viability assays light output follows the ATP content of the culture.

Assay [4] in a line: S16 Schwann cell PMP22 intronic element beta-lactamase assay (AID 624044; calls by dose curve; further: nearly all actives have a fitted effect of over 15% in size). As to conditions: S16 rat Schwann cells, PMP22 element beta-lactamase FRET, 24 h; series mostly up to 38.3 µM. Summed up: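 Beta-lactamase reporter under a PMP22 intronic regulatory element in stable S16 rat Schwann cells; 24 h compound exposure. 460 nm blue signal normalized between DMSO (0%) and potassium clavulanate, with 535 nm FRET tracking viability; curves classed by r2 and response.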

Assay [5] in a line: S16 Schwann cell PMP22 intronic element firefly luciferase assay (AID 624032). Further: nearly all actives have a fitted effect of over 30% in size. Further: potency means the concentration at half of the fitted maximal effect. The settings on record: S16 rat Schwann cells, PMP22 element FLuc, 24 h; series mostly up to 57.5 µM. In a few lines:
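Rat S16 Schwann cells stably carrying firefly luciferase driven by a PMP22 intronic element, in 10% FBS, treated 24 h at 37 C. ONE-Glo luminescence normalized to PTC124 control and DMSO (0%); curves classed by r2, magnitude and activity.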

Assay [6] in a line: qHTS of Trypanosoma Brucei Inhibitors: LOPAC Validation (AID 624147). As to conditions: purified enzyme assay, luminescence, 45 min; series mostly up to 57.5 µM. In a few lines: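 Luminescent Kinase-Glo Plus end-point after 45 min room-temperature reaction of T. brucei pyruvate kinase started with 130 uM ADP (final). Buffer TEA 50 mM pH 7.2 with KCl, MgCl2, BSA, Tween-20; titration-based qHTS with fitted concentration-effect curves.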

Assay [7] deals with Glucagon-like peptide 1 receptor (Homo sapiens) (UniProt P43220). Put plainly: qHTS of GLP-1 Receptor Agonists: LOPAC Validation (AID 624148).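 Further: higher luminescence signal means agonism.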 As to conditions: GLP-1R agonist cell assay; series mostly up to 46.1 µM. In a few lines: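 HEK293 cells stably co-expressing GLP-1R and a cAMP-responsive luciferase reporter, plated 12 hours before compound, then incubated 4-6 hr at 37 deg C. Luminescence read 12 min after detection reagent.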
Glucagon-like peptide 1 receptor (Homo sapiens), sequence (P43220 whole entry, looked up): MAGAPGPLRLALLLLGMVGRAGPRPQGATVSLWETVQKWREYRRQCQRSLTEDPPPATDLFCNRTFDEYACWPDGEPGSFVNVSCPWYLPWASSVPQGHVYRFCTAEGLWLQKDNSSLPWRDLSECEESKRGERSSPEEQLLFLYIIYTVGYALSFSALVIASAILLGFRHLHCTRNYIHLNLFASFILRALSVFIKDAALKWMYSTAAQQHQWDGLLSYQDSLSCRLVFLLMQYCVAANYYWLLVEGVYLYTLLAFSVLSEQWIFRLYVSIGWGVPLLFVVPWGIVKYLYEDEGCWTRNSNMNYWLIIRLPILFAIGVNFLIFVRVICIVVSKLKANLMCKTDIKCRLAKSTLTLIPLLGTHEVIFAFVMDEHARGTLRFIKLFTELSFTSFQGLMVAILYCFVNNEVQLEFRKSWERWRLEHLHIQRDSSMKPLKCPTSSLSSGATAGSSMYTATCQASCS

Assay [8] can be described thus: qHTS of Nrf2 Activators: LOPAC Validation (AID 624149). The settings on record: Nrf2/ARE reporter cell assay; series mostly up to 46.1 µM. Summed up: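 AREc32_Fluc cells, 1000/well, OPTI-MEM + 5% FBS, o/n 37 deg C 5% CO2; compound pin-transfer, 24 hr 37 deg C; Steady-Glo 30 min RT, luminescence read.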
A short description of assay [9]: HTS Assay for Allosteric Antagonists of the Human D2 Dopamine Receptor: Hit Validation in HTRF (AID 624455). Further: potency means the concentration at half of the fitted maximal effect. The settings on record: Cells stably expressing D1 dopamine receptor, inhibition mode; series mostly up to 46.1 µM. In a few lines:
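HTRF read-out; cells stably expressing D1 receptor; hits scored for inhibition of D1-mediated response. Primary screen: calcium flux, force-coupled inducible Hek293 Trex D2 line, antagonism vs EC80 dopamine.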
For orientation: In TR-FRET formats the signal depends on donor and acceptor labels being close together.

Assay [10] addresses Glutaminase kidney isoform, mitochondrial (Homo sapiens) (UniProt O94925). The assay is described as follows: qHTS for Inhibitors of Glutaminase (GLS): LOPAC Validation (AID 624146). Further: nearly all actives have a fitted effect of over 60% in size. Further: potency means the concentration at half of the fitted maximal effect. The settings on record: glutaminase enzyme activity inhibition; series mostly up to 46.1 µM. Summed up: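 Compounds were pin-transferred onto hKGA, after which L-glutamine (1 mM solution) and a detection mix of glutamate oxidase, HRP and Amplex Red were added. Initial and 30 min RT fluorescence reads were collected.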

Results filed as inconclusive are left out. Activity calls are given as the source filed them. Unless noted, the call rests on the fitted dose curve; in most records, active means well fitted curve in the direction sought with a large enough effect; inconclusive means small, poorly fitted or top-dose-only effect, or another doubt; inactive means no such curve, though single readings can be large; an effect the other way counts as inactive or inconclusive.

Voltage-gated inwardly rectifying potassium channel KCNH2 (Homo sapiens), sequence (Q12809 whole entry, looked up): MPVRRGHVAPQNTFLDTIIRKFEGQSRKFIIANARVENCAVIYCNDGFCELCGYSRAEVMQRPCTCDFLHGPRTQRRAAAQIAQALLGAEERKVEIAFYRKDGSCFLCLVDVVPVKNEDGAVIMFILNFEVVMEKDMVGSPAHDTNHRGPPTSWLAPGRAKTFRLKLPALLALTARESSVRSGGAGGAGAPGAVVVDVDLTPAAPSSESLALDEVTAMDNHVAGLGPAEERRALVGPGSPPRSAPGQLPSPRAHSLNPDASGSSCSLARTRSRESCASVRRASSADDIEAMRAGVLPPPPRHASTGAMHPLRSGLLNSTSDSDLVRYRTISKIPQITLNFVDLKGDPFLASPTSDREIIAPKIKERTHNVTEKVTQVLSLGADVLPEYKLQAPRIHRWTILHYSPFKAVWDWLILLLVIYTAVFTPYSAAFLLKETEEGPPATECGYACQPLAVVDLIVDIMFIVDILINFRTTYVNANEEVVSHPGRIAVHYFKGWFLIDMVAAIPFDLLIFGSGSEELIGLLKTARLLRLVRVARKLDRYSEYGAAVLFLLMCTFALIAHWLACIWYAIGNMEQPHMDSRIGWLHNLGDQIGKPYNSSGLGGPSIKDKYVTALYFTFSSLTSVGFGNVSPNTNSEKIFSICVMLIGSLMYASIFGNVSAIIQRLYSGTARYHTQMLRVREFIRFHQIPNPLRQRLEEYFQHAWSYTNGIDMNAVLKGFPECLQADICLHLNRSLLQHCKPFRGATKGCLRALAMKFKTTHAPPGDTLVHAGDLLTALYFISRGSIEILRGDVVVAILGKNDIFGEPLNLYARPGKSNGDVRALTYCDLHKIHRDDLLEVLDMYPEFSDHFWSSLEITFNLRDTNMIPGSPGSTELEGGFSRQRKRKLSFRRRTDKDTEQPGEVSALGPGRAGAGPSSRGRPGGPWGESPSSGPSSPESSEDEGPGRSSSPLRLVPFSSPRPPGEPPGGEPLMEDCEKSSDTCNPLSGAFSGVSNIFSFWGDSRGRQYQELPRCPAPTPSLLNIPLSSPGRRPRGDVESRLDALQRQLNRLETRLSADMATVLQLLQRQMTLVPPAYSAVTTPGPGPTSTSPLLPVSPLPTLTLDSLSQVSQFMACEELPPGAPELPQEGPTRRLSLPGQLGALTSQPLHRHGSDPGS
Luciferin 4-monooxygenase (Photinus pyralis), sequence (P08659 whole entry, looked up): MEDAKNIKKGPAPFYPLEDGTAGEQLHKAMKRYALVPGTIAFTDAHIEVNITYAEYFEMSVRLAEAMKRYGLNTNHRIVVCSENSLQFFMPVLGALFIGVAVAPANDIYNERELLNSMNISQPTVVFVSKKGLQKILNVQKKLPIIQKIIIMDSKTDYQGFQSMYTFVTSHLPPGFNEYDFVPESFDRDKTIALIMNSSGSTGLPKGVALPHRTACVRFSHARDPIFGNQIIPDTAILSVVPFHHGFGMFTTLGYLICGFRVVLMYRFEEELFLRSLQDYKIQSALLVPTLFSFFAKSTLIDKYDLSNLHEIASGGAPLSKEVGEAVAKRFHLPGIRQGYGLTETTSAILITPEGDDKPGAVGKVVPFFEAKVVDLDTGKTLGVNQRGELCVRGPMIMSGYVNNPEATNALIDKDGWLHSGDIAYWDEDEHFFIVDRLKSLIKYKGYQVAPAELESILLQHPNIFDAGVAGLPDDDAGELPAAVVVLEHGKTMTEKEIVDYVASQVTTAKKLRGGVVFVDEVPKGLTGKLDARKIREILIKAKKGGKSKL
Glutaminase kidney isoform, mitochondrial (Homo sapiens), sequence (O94925 whole entry, looked up, canonical isoform): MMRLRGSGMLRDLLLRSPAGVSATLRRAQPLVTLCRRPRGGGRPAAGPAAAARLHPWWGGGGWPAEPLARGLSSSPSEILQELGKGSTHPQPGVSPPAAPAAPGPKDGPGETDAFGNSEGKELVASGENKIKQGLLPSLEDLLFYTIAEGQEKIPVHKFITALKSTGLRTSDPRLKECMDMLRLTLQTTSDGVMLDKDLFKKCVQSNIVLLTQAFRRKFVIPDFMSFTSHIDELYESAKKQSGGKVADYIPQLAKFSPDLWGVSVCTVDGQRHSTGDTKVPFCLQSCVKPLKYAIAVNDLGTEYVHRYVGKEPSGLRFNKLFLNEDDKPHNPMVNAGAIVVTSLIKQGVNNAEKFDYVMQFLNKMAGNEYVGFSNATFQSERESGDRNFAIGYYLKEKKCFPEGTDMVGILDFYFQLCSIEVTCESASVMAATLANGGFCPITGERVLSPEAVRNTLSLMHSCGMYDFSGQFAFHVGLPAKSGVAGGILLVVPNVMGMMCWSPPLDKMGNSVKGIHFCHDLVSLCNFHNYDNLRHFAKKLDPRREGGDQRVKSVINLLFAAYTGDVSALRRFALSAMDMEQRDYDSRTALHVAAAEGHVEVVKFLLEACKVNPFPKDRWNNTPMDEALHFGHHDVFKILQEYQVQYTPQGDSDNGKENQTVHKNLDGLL

For `COC1=CC=C2[C@H]3Cc4ccc(OC)c5c4[C@@]2(CCN3C)[C@H]1O5`, the Potency entry in [1], in assay [2], in [3] and in [4] was “inactive” in each case.

Consider `[N-]=[N+]=CC(=O)OCC(N)C(=O)O` (centres undefined), for which the Potency entry in assay [1], in [3] and in [4] was “inactive” throughout.

For `CCCCCCCCCC(=O)O[C@H]1CC[C@H]2[C@@H]3CCC4=CC(=O)CC[C@]4(C)[C@H]3CC[C@]12C`, the Potency result in [1], in assay [3] and in assay [4] was “inactive” each time.

On to `CCC(C)(S(=O)(=O)CC)S(=O)(=O)CC`, for which the Potency result in assay [1], in assay [2], in [5] and in assay [4] was “inactive” in each case.

`C=CCN1CCC23c4c5ccc(O)c4O[C@H]2C(=O)CC[C@@]3(O)C1C5` (some centres undefined): the Potency entry in assay [1], in assay [2], in assay [3], in assay [6], in assay [8] and in [9] was “inactive” each time. In addition, the result in assay [7] was inactive.

Turning to `CC(=O)OC1CN2CCC1CC2` (centres undefined), the Potency entry in assay [1], in [3] and in assay [4] was “inactive” in each case.

For the compound `CCOc1ccc2c3c1O[C@H]1[C@@H](O)C=C[C@H]4[C@@H](C2)N(C)CC[C@@]341`, the Potency result in assay [1] and in [3] was “inactive” in each case.

With `S=C(S)N1CCNCC1`, the Potency entry in assay [1] and in assay [3] was “inactive” each time.

Turning to `CCC1(c2ccccc2)C(=O)NC(=O)NC1=O`, the Potency result in [1], in [3], in assay [5] and in assay [4] was “inactive” throughout.

Turning to `CN1[C@@H]2CC[C@H]1CC(OC1c3ccccc3CCc3ccccc31)C2` (some centres undefined), the Potency in [1] was 8.91 µM (active). Also, the Potency entry in assay [2] and in [4] was “inactive” in each case.

Take `CN1CCCC(=C(c2cccs2)c2cccs2)C1`: the Potency in assay [1] is 8.91 µM (active). Further, the Potency result in [2], in [3] and in assay [4] was “inactive” in each case.

On to `CC(N)c1cccc(Cl)c1Cl` (centres undefined), for which the Potency entry in assay [1], in assay [10], in assay [6], in assay [8] and in assay [9] was “inactive” throughout. The compound was called inactive in [7].

For `C[C@@H](Cc1ccccc1)NCCC(c1ccccc1)c1ccccc1`, the Potency in assay [1] is 0.631 µM (active). The Potency entry in [5] and in [4] was “inactive” throughout.

Consider `CC1(C(=O)O)C2CCC(O2)C1(C)C(=O)O` (centres undefined), for which the Potency entry in [1], in [10], in assay [6], in assay [8] and in assay [9] was “inactive” in each case. In assay [7], the result was inactive.

Turning to `C=CCN1CC[C@]23c4c5ccc(O)c4O[C@H]2/C(=N/NC(=O)c2ccccc2)CC[C@@]3(O)[C@H]1C5`, the values for the Potency in assay [1] and in assay [10] were 3.16 µM (active) and 14.1 µM (active), respectively. Also, the Potency entry in assay [6], in assay [8] and in assay [9] was “inactive” each time. For the same compound, the call in assay [7] was inactive.

On to `NCC(O)c1cc(O)c(O)cc1F` (centres undefined), for which the Potency entry in assay [1], in assay [10], in assay [6] and in assay [8] was “inactive” in each case. Besides, the call in [7] was inactive. Further, the Potency in assay [9] is 0.326 µM (active).

Consider `O=C(CS(=O)C(c1ccccc1)c1ccccc1)NO` (centres undefined), for which the Potency entry in assay [1] and in [4] was “inactive” in each case.

For the compound `Clc1cc(I)cc(Cl)c1NC1=NCCN1`, the Potency entry in assay [1], in assay [10], in assay [6] and in [8] was “inactive” in each case. The result in [7] was inactive.

As for `CC(Cc1ccc(OCC(=O)O)cc1)NCC(O)c1cccc(Cl)c1` (centres undefined), the Potency result in assay [1], in assay [10], in assay [6], in assay [8] and in assay [9] was “inactive” throughout.

With `C[N+](C)(C)CC#CCN1CCCC1=O`, the Potency result in assay [1], in [10], in assay [6], in assay [8] and in [9] was “inactive” each time. Also, in assay [7], the result was inactive.

For `NC(=O)c1ccc(OCC(O)CN2CC=C(c3ccc(F)cc3)CC2)cc1` (centres undefined), the Potency in [1] is 7.94 µM (active). In addition, the Potency result in assay [10], in [6], in [8] and in assay [9] was “inactive” each time. For the same compound, in assay [7], the result was inactive.

Regarding `N[C@@H](Cn1oc(=O)[nH]c1=O)C(=O)O`, the Potency result in assay [1], in assay [10], in [6], in [8] and in assay [9] was “inactive” each time. In addition, the call in assay [7] was inactive.

For the compound `C[N+](C)(C)CC#CCOC(=O)Nc1cccc(Cl)c1`, the Potency result in [1], in [10], in [6], in [8] and in assay [9] was “inactive” in each case. Besides, the compound was called inactive in assay [7].

As to `CCCCCCC(C)(C)c1ccc([C@@H]2C[C@H](O)CC[C@H]2CCCO)c(O)c1`, in [1], the Potency is 8.91 µM (active). The Potency result in [10], in [6], in assay [8] and in [9] was “inactive” throughout. In assay [7], the call was inactive.

Consider `NCCc1c[nH]c2ccc(C(N)=O)cc12`, for which the Potency entry in [1], in assay [10], in assay [6], in [8] and in assay [9] was “inactive” in each case. Further, the compound was called inactive in [7].

For the compound `C[N+](C)(C)CCOC(=O)CBr`, the Potency entry in [1], in [10], in assay [6], in assay [8] and in assay [9] was “inactive” throughout. Also, in [7], the call was inactive.

Take `CC1OC1P(=O)(O)O` (centres undefined): the Potency entry in assay [1], in assay [4] and in assay [10] was “inactive” in each case.

On to `C[C@H](Cc1ccc2c(c1)OC(C(=O)O)(C(=O)O)O2)NC[C@H](O)c1cccc(Cl)c1`, for which the Potency result in assay [1], in assay [10], in assay [6], in [8] and in [9] was “inactive” throughout. For the same compound, in assay [7], the result was inactive.

Regarding `F/C(COc1ccc2c(c1)[nH]c1ccccc12)=C1/CN2CCC1CC2`, the Potency in assay [1] was 22.4 µM (active). Further, the Potency entry in assay [5] and in assay [4] was “inactive” in each case.

`C/C(=C\c1csc(C)n1)[C@@H]1C[C@@H]2O[C@]2(C)CCC[C@H](C)[C@H](O)[C@@H](C)C(=O)C(C)(C)[C@@H](O)CC(=O)O1`: the Potency entry in assay [1] was “inactive”. Also, in assay [5], the Potency is 0.0573 µM (active).

For `NC(=O)c1cc(N2CC2)c([N+](=O)[O-])cc1[N+](=O)[O-]`, the Potency result in assay [1], in assay [10], in [6], in assay [8] and in assay [9] was “inactive” each time. The result in [7] was inactive.

For the compound `CC(N)Cc1c[nH]c2ccc(O)cc12` (centres undefined), the Potency result in [1], in [6], in assay [8] and in assay [9] was “inactive” in each case. Besides, the Potency in assay [10] was 0.794 µM (active). Moreover, the compound was classed as inactive in assay [7].

Regarding `C/C(O)=C(\C#N)C(=O)Nc1cc(Br)ccc1Br`, the Potency entry in assay [1], in assay [10], in [6], in assay [8] and in [9] was “inactive” in each case. Besides, the call in assay [7] was inactive.

In the case of `CCCN(CCC)C1CCc2cccc(O)c2C1` (centres undefined), the Potency entry in assay [1], in [10], in assay [6] and in assay [8] was “inactive” throughout. Besides, the call in [7] was inactive.

Turning to `Oc1ccc2c3c1O[C@H]1c4oc5ccccc5c4C[C@@]4(O)C(C2)N(CC2CC2)CCC314` (some centres undefined), the Potency was 0.355 µM (active) in assay [1] and 8.91 µM (active) in [10]. Besides, the Potency entry in assay [6], in assay [8] and in assay [9] was “inactive” in each case. Also, in [7], the outcome was inactive.

As to `OC1CCCCC1N1CCC(c2ccccc2)CC1` (centres undefined), the Potency result in [1], in assay [10], in [6], in [8] and in [9] was “inactive” in each case. In addition, the compound was classed as inactive in assay [7].

Values taken from PubChem BioAssay (NCATS).
